BoNT-A LC inh2 = BoNT/A light chain protease inhibitors, primary screen, biochemical, flow cytometry, MLPCN library; multiplex microsphere protease substrate cleavage; inhibition, % at 10 µM; hit rate 0.17% among 360,000; AID 588499, 2011; in the data active = inhibition above about 30%; inconclusive = no clear call, values can overlap the other calls; also: plate controls were buffer without enzyme for full effect and enzyme alone for no effect
BoNT F protease = BoNT/F light chain protease inhibitors, primary screen, biochemical, flow cytometry, MLPCN library; hit rate 0.22% among 360,000; Multiplex microsphere protease cleavage assay; inhibition, % at 10 µM; in the data active = inhibition above about 35%, passing the limit was not always enough; inconclusive = no clear call, values can overlap the other calls; also: plate controls were buffer without enzyme for full effect and enzyme alone for no effect
MazF activator = activators of E. coli MazEF toxin-antitoxin RNase, primary screen, biochemical, fluorescence, uHTS | hit rate 0.32% among 350,000 | Endoribonuclease toxin MazF (Escherichia coli (strain K12)), P0AE70 | FAM/BHQ RNA-DNA oligo cleavage fluorescence, 5 h | activation, % at 20 µM | AID 504720, 2011; in the data active = activation above about 50%
Anthrax LF inh2 = Bacillus anthracis LF protease inhibitors, primary screen, biochemical, multiplex microsphere, MLPCN library. Lethal factor (Bacillus anthracis), P15917. inhibition, % at 10 µM. hit rate 0.12% among 360,000. multiplex microsphere protease cleavage assay. AID 588501, 2011; in the data active = inhibition above about 30%; inconclusive = no clear call, values can overlap the other calls; also: plate controls were buffer without enzyme for full effect and enzyme alone for no effect
Target sequence (P15917 whole entry, looked up): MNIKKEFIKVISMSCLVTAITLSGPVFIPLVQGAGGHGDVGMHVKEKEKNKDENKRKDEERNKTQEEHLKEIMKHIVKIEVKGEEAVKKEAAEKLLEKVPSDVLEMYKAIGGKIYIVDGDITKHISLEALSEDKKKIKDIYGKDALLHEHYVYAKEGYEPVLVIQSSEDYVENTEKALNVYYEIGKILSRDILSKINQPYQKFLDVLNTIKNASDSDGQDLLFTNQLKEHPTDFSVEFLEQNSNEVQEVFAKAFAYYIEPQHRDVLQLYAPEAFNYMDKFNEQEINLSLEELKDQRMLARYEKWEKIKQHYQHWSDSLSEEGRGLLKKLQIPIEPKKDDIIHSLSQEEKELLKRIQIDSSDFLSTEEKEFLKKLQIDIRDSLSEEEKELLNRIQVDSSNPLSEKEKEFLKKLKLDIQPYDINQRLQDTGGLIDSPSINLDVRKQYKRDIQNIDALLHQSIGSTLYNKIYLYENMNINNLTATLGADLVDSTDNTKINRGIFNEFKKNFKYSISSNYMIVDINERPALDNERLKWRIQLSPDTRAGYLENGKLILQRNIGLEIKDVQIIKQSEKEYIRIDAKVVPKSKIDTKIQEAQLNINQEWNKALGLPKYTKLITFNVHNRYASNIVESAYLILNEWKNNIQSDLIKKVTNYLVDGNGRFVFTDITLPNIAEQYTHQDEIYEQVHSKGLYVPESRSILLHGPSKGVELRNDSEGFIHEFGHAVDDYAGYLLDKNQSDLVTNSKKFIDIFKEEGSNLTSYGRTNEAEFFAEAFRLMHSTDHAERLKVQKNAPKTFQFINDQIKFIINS
Autofluor counter = compound fluorescence in toxin protease inhibitor counterscreen. compound autofluorescence counterscreen, microsphere flow cytometry; active compounds read high. fluorescence intensity (no concentration beside the values). hit rate 3.1% among 360,000. AID 624483; in the data active = fluorescence intensity above about 16000; inconclusive = no clear call, values can overlap the other calls
BoNTA LC inh 1 = BoNT/A light chain protease inhibitors, confirmation, biochemical, flow cytometry, cherry pick 1. hit rate 3% among 720. multiplex microsphere protease assay. AID 602139, 2011. shares compounds with BoNT F protease. inhibition, % at 10 µM; in the data active = inhibition above about 32%
BoNTF LC inh 1 = BoNT/F light chain protease inhibitors, confirmation, biochemical, flow cytometry, cherry pick 1; shares compounds with BoNT F protease; multiplex microsphere protease cleavage assay; inhibition, % at 10 µM; 720 tested, under 10 active; AID 602140, 2011
LF protease CP1 = Bacillus anthracis LF protease inhibitors, confirmation, biochemical, multiplex microsphere, cherry pick 1; shares compounds with BoNT F protease; multiplex microsphere protease cleavage assay; inhibition, % at 10 µM; 720 tested, under 10 active
* marks the source's active call; other numbers are inactive results; u = inconclusive; x = no result given; + = active, no number. Only some compounds are listed: those with a hit (about 3.6% of all), similar ones and a draw of the others. Unless noted, no rule for the calls is given here.

SMILES	BoNT-A LC inh2	BoNT F protease	MazF activator	Anthrax LF inh2	Autofluor counter	BoNTA LC inh 1	BoNTF LC inh 1	LF protease CP1
O=C(Nc1ccc(Nc2ccccc2)cc1)c1c(F)c(F)c(F)c(F)c1F	-4	-12	7	40*	3173	0	-7	1
COc1cc(C(=O)NCc2nnc(SCC(=O)NC3CCCC3)o2)cc(OC)c1OC	3	2	3	-1	4169	x	x	x
COc1cc(OC)cc(C(=O)NCCn2ccc3ccccc32)c1	5	4	1	4	6827	0	-5	4
O=C(Nc1ccccc1Cl)N1CCn2c(nc3ccccc32)C1	-1	5	2	-8	4136	x	x	x
Cc1cc(NC(=O)CSc2nnc(-c3ccncc3)n2C)n(-c2ccccc2)n1	8	u	2	70*	7628	1	3	4
CCc1nnc(NC(=O)CN2C(=O)/C(=C/c3cc(OC)c(OC)c(OC)c3)SC2=S)s1	2	-26	-13	4	2483	x	x	x
COc1ccc(CNC(=O)CN(C(=O)CCC(=O)Nc2ccccn2)c2cc(C)ccc2C)cc1	-2	-7	0	32*	3145	1	-4	5
COc1ccc(CCC(=O)NNC(=O)Cn2nc(C)cc2C)cc1	-3	-11	3	3	4834	x	x	x
O=c1nc(N/N=C/C=C/c2ccccc2)cn[nH]1	-3	-7	0	1	5302	x	x	x
CC(=O)c1ccc(NS(=O)(=O)c2cccc(C(=O)Nc3ccccc3C(=O)O)c2)cc1	4	-5	-38	-2	3368	0	-1	6
CC(C)n1c2ccccc2c2nc3ccccc3nc21	55*	2	0	27	4635	25	3	12
Cc1cc2nc(C3CCCCC3)c(Cc3cccc(F)c3)n2c(C)c1Br	0	-5	x	-3	5494	x	x	x
COc1ccc(-c2cc(C(=O)Nc3cccc(O)c3)no2)cc1	-2	7	7	4	3563	x	x	x
COC(=O)c1ccc(NC(=O)Cn2c(-c3nonc3N)nc3ccccc32)cc1	0	2	-8	0	4947	x	x	x
CCc1c(-c2ccccc2)nc2sc3c(c2c1N)CCCC3	0	0	8	3	5346	x	x	x
Cc1n[nH]c(C)c1CCNC(=O)C1CCC(=O)N(CCc2cccc(F)c2)C1 (centres undefined)	13	35*	-9	-1	u	0	-4	-1
Cc1nn(-c2ccccc2)c2sc(C(=O)N3CCCCC3)cc12	0	38*	-14	5	5079	2	4	2
CCOC(=O)c1cnc(SC2CC(=O)N(c3cccc(OC)c3)C2=O)nc1N (centres undefined)	2	34	6	2	3383	2	-4	-1
Cc1ccc(S(=O)(=O)N2CCN(CC(=O)Nc3ccccc3C(=O)NC3CC3)CC2)cc1	3	2	3	-2	5239	x	x	x
O=C(Nc1nc(-c2ccccc2)c(-c2ccccc2)s1)c1ccc(S(=O)(=O)N2CCCCC2)cc1	0	-7	-2	-6	11466	-1	-6	-5
Cc1cc2ccccc2n1CCNC(=O)C1CCCC1	163*	-99	11	7	909	1	0	0
COc1ccc(CC(=O)N2CCN(c3ccccc3OC)CC2)cc1OC	0	-14	5	-12	3050	x	x	x
NC(=O)c1ccccc1NC(=O)c1ccoc1	1	-6	8	-2	5577	x	x	x
CC1(C)Cc2c(C#N)c(SCC(=O)c3ccccc3)nc(N3CCOCC3)c2CS1	0	37*	6	-3	4781	-1	-2	-4
O=[N+]([O-])c1ccc(-c2cn3c(n2)CCC3)cc1	-4	37*	8	4	u	1	-5	-4
SMILES	BoNT-A LC inh2	BoNT F protease	MazF activator	Anthrax LF inh2	Autofluor counter	BoNTA LC inh 1	BoNTF LC inh 1	LF protease CP1
Cc1ccc([C@@H]2CC(=O)[C@@H]3CN(S(=O)(=O)c4ccc(C)cc4)[C@H](c4ccccc4)C[C@@H]3N2S(=O)(=O)c2ccc(Cl)cc2)cc1	-1	-7	-21	-4	4691	x	x	x
CC(C)c1ccc2nc3sc(C(=O)N4CCc5ccccc5C4)c(N)c3cc2c1	21	23	-49	18	8548	4	-1	4
COc1ccc2cc3cc(C(=O)NCCCN4CCOCC4)oc3nc2c1	0	-19	4	-3	2791	x	x	x
COc1ccc(-n2nc(C(=O)NCC(=O)NCc3cccc(F)c3)c3ccccc3c2=O)cc1Cl	3	36*	3	2	6493	-3	-24	-1
Cc1cc(C)c2c(c1)NC(c1cc3c(cc1Br)OCO3)C1CC=CC21 (centres undefined)	4	+	9	-10	1899	-1	2	-2
NC(Cc1ccc(C(F)(F)F)cc1)c1csc(NC(=O)Nc2ccccc2)n1 (centres undefined)	-1	-25	x	-4	3969	x	x	x
CN(C)c1cccc(C(=O)NCCCn2ccc3ccccc32)c1	-2	0	-31	2	5879	1	-1	1
COc1ccc(C)cc1NC(=O)CNC(c1ccccc1)c1ccc(C)cc1 (centres undefined)	-2	-18	-10	4	3841	x	x	x
COc1cccc(NC(=O)c2oc3ccccc3c2NC(=O)C(C)(C)C)c1	44*	53*	1	-14	6579	-1	-3	0
Cc1ccccc1Cn1c(=O)n(CCCC(=O)NCc2ccco2)c(=O)c2sccc21	0	2	-9	-1	3128	x	x	x
CCC1(C)Cc2c(C#N)c(SC)nc(N3CCOCC3)c2CO1 (centres undefined)	0	u	5	32*	3640	1	-1	1
COCC(C)NS(=O)(=O)c1ccc(C(=O)NCCCn2ccc3ccccc32)cc1 (centres undefined)	0	15	1	-1	3119	2	-8	3
CC(C)n1c(CN(C)Cc2ccccc2)nc2c1c(=O)n(C)c(=O)n2C	x	x	1	x	x	x	x	x
COc1cccc(C(=O)NCCn2ccc3ccccc32)c1	4	3	3	4	5004	1	-2	3
COc1ccccc1C(=O)NCCn1ccc2ccccc21	96*	36*	0	59*	9297	2	2	-1
Cc1cc(C)nc(SCc2ccc(Cl)cc2)n1	2	-12	-11	32*	3562	0	-3	2
O=C(Nc1cnn(Cc2ccccc2)c1)c1cc2nc(-c3ccco3)cc(C(F)(F)F)n2n1	0	6	1	1	3153	-1	-1	0
